# The supplement of paper PMC11417369
# Whole data set: some 25,000 sequences, median “ln(normalized median fluorescence intensity)” near 9.3, cut for the highest 2% near 10. This excerpt belongs to a sample that is enriched for the highest values.
# Tested on: PF3D7_0420300 AP2 domain 1 (GST-tagged)
# Test: gcPBM binding intensity (ln(normalized median fluorescence intensity)); higher = stronger DNA binding
# Method in brief: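 DNA-binding domains from P. falciparum, fused to GST and produced in E. coli, were put on an Agilent 4 × 180k double-stranded probe array for 1 h in 1× PBS holding 1% milk, 0.2 mg/ml BSA, 0.5% salmon testes DNA and 0.03% Triton X-100. Probes were primer-extended, 36 bp long and drawn from intergenic genomic regions, with negative controls included. After Alexa488 anti-GST antibody detection and a 488 nm scan, binding intensity was set as the highest Masliner-normalised natural-log median intensity across replicate spots of either probe orientation.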
row,Sequence,gcPBM binding intensity (ln)
1,ATTATATATATTTATGCACACAAAATATATTATATA [CACACA_site9244],9.29
2,AATTAACCGTGACACACACACATATAAATATAAATA [CACACA_site7790],9.86
3,TATTCATGCATATACACACACATATATATATATTTT [CACACA_site3955],9.85
4,ACCCATAAAAAGGATACACACACACCCACCCATATA [CACACA_site8205],10.4
5,CGCGCACACGGACACACACACACACGGATATAAATA [CACACA_site7102],10.2
6,ATTATACACGCGCGCACACACAACAAAAAAAAAAAA [CACACA_site7630],9.69
7,ACAAAATAAAGACACACACACAAACACAAAAAAATA [CACACA_site7568],10.2
8,AAACCGTGGGAGCACACACACACACCCACCCATATA [CACACA_site332],10.2
9,AAAAAAAAAAAACACACACACATATATATATATATA [CACACA_site732],9.75
10,TATATATAAAAATATACACACACAAATGTATATATA [CACACA_site7956],9.54
11,CTATTTCATGGACACACACACACAAACAAACATATA [CACACA_site4696],10.2
12,AAAAAGGATAAACACACACACACACCGATATATATA [CACACA_site8206],10.2
13,AAACTTGACGGACACACACACACATATATAAAAAAA [CACACA_site4577],10
14,ACAGAAAAAAGACACACACACATAATATACATACAT [CACACA_site6991],10.2
15,TATATATACACACACACATGCATGCCGATATATATA [TGCATGCA_site29],10.2
16,ATTATATATAAGAAGAGTACTGAATATGTGCAATAT [XGTACX_site4471],9.55
17,TATAAATAGAGGAAGCGTACATATATATATATATAT [XGTACX_site4993],9.34
18,TATGTACACCCATATACACACCTCTATAATATATAT [CACACA_site4563],9.67
19,ACAAAATGTAAATAAACACACATATATATATATATA [CACACA_site1281],9.3

row,Sequence,gcPBM binding intensity (ln)
1,CATATACTCGGACACACACACACACCGACAAAAAAA [CACACA_site4433],10.1
2,ACATCAAGCAGACACACACACACACCCACCCACCGA [CACACA_site371],10.2
3,AACAAACACGGACACACACACACACTAGAATGATTA [CACACA_site5364],10.2
4,AGAAATATCTAATTGTGTACTCAAGAAAAAGTTACG [XGTACX_site372],9.29
5,TAAAAAGGAAAACACACACACACATATATATATATA [CACACA_site3588],9.9
6,CTTTTTAATGAATACACACACACACCGATATATATA [CACACA_site5296],10.1
7,GATATGAATATAGGTTGTACTATATATAAAGTATGT [XGTACX_site1877],9.35
8,TGTTTCTTATTTTTTTCACACACTAAACATTTCAAA [CACACA_site2218],9.62
9,TATAAATATTTATACACACACATATATTTATATATC [CACACA_site6366],9.82
10,AAAAAAAAAAAAAACACACACACACGCAGATATATA [CACACA_site6672],10.1
11,TAGATACATACACGCACACACATATATAAATAAATA [CACACA_site6157],9.85
12,ATAAAAATAACATATAAACACACATATATATATATA [CACACA_site9267],9.35
13,TATATATTGCCCTTCACACACACACCGATATATATA [CACACA_site5390],10.2
14,TTATATATAATATATACACACACATGTATATATAAA [CACACA_site8603],9.45
15,AAAAAAAAAAAAAAATACAAGCACATTTATATAAGC [GTGCAC_negctrl_site695],9.46
16,AGCAAAAATTAAATAAATAAATATATATATATATAT [TGCATGCA_negctrl_site449],9.12
17,GGAAACAAAAAATATATACACACTAATCATAAAAAA [CACACA_site7890],9.52
18,AAAAAATATATATATATATATATGTAATATTTTTTT [XGTACX_negctrl_site439],9.07
19,ATATTTTATATGTTCACACATACATAAACATATTTT [CACACA_site4948],9.34

row,Sequence,gcPBM binding intensity (ln)
1,AATGGAAAAATAGGCACACACACATAAATACAGATA [CACACA_site4844],10.3
2,ACGTTTACGTTATTATGTACGTAATATATCATACCT [XGTACX_site5006],9.09
3,CATACACCCATACATACACACATACAGATATATATA [CACACA_site5123],9.74
4,ATAATATGAAAACACACACACACACCCAAAAAAAAA [CACACA_site2011],10.2
5,TTATTTAAACAAATCACACACAAATATATATACATA [CACACA_site2019],9.71
6,TATATATACATATACACACACACACCCATATATATA [CACACA_site2246],10.2
7,TCATAGTATAGACACACACACACACGCATATAAATA [CACACA_site6915],10.2
8,TTATAATCAATGAATACACACATATATTTAATTAAT [CACACA_site3613],9.47
9,TCATTTCACGGACACACACACACAATATATTTCCTT [CACACA_site6023],10.2
10,GTTTATATATTATAAAGTACATATGAATTTAATAAT [XGTACX_site3601],9.01
11,CAATATAAAAAACACACGCACACAAAAAAAAAAAAA [CACACA_site3521],9.79
12,AACATATAAAAATGTGCACACACACCCATATATATA [CACACA_site1525],9.97
13,ATACATATATATAGGTGTACATATAATATATATATA [XGTACX_site2228],9.35
14,TATAACATAGGACACACACACATACATACACAAAAA [CACACA_site5062],10.2
15,TTCATAAGAAGGAACTGTACATATTTTTCATTTTTT [XGTACX_site6770],9.15
16,AAATAATTCAAAAAAACACACAAATTACAAAATAAA [CACACA_site269],9.72
17,TAATCGAAACAAAGAACATGCAAACATATACCTATA [TGCATGCA_site894],9.6
18,TACAAAAATATATAAACACACAAATATAATATATAT [CACACA_site2942],9.74
19,AACGCACGAGGACACACACACATATTTATATTTATA [CACACA_site6608],9.87
